Test results from the supplement of paper PMC7801607.

Tests used:
CHO = assay: % viability of CHO cells (MTT); higher = less toxic; settings: 48 h
Procedure, shortened: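 CHO cells seeded at 10^6 cells/well were exposed to compound at 2 or 20 µM for 48 h. Survival, as percent of untreated cells, was measured with the colorimetric tetrazolium (MTT) assay.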

HepG2-A16-CD81 = assay: % inhibition of HepG2 viability (CellTiter-Glo); higher = more toxic; settings: 5 µM
[1] = test system: Plasmodium falciparum NF54 stage IV/V gametocytes; assay: % inhibition of gametocyte viability (PrestoBlue); higher = more inhibition; settings: 48 h
Procedure, shortened: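 Compound was tested at 1 or 5 µM against Stage IV/V NF54 gametocytes plated at 100 µL/well (2% gametocytaemia, 5% haematocrit). After 48 h of stationary, hypoxic incubation at 37 °C, 10 µL PrestoBlue was added for 2 h before reading 612 nm fluorescence from 70 µL of transferred supernatant. Gametocyte viability inhibition, as a percentage, was scaled against vehicle and kill controls from a single run.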

[2] = test system: Plasmodium falciparum NF54 asexual blood stage; assay: % inhibition of asexual blood stage proliferation (pLDH); higher = more inhibition; settings: 72 h
Procedure, shortened: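 In 96-well plates, compound at 2 or 20 µM was added to Plasmodium falciparum NF54 ring-stage cultures (1% haematocrit, 2% parasitaemia). Plates were incubated for 72 h at 37 °C in 4% CO2, 3% O2 and 93% N2, and survival was then read at 620 nm using the parasite lactate dehydrogenase assay. Inhibition of asexual proliferation, expressed as a percentage, was normalised to controls.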

[3] = test system: Plasmodium falciparum NF54 stage IV/V gametocytes; assay: % inhibition of gametocyte viability (ATP bioluminescence); higher = more inhibition; settings: 24 h
Procedure, shortened: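 Density gradients were used to enrich stage IV/V NF54 gametocytes, which were then seeded into 96-well plates at 30,000 per well with compound at 1 or 5 µM. The plates were incubated at 37 °C for 24 h, and ATP was measured with the Promega BacTiter Glo bioluminescence system. Percent inhibition of gametocyte viability was normalised to the plate controls from a single run.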

[4] = test system: Plasmodium falciparum NF54 stage IV/V gametocytes; assay: % inhibition of gametocyte viability (luciferase reporter); higher = more inhibition; settings: 48 h
Procedure, shortened: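 Percent inhibition came from luminescence and was normalised to controls in a single run. Gametocytes (stage IV/V, NF54-Pfs16-GFP-Luc line, 2% gametocytaemia, 2% haematocrit) were treated with compound at 1 or 5 µM and incubated for 48 h at 37 °C without agitation under hypoxia. Readings used 30 µL lysate with 30 µL Promega luciferin substrate on a GloMax-Multi+ reader, integrating for 10 s.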

[5] = test system: Plasmodium berghei ANKA liver stage in HepG2-A16-CD81; assay: % inhibition of liver stage parasite viability (luciferase); higher = more inhibition; settings: 5 µM; 48 h
Experimental: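 Single-concentration screen of the MMV Pandemic Response Box. P. falciparum NF54 asexual blood stages: pLDH assay, 72 h at 37 °C, 2 and 20 µM, n=2. Stage IV/V gametocytes (NF54): luciferase reporter (NF54-Pfs16-GFP-Luc, 48 h), ATP bioluminescence (24 h) and PrestoBlue (48 h) at 1 and 5 µM, n=1. P. berghei liver stage (luciferase in HepG2-A16-CD81, 48 h post infection) at 5 µM, n=4. All normalised to DMSO and kill controls as % inhibition.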
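Throughout, for % inhibition of HepG2 viability (CellTiter-Glo): HepG2-A16-CD81 hepatoma cells plated as in the liver-stage assay but without sporozoites, with DMSO wells as negative and 25 µM puromycin as positive control.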

SMILES	% viability of CHO cells (CHO; 2 µM)	% viability of CHO cells (CHO; 20 µM)	% inhibition of HepG2 viability (HepG2-A16-CD81)	% inhibition of gametocyte viability ([1]; 1 µM)	% inhibition of gametocyte viability ([1]; 5 µM)	% inhibition of asexual blood stage proliferation ([2]; 2 µM)	% inhibition of asexual blood stage proliferation ([2]; 20 µM)	% inhibition of gametocyte viability ([3]; 1 µM)	% inhibition of gametocyte viability ([3]; 5 µM)	% inhibition of gametocyte viability ([4]; 1 µM)	% inhibition of gametocyte viability ([4]; 5 µM)	% inhibition of liver stage parasite viability [5]
Cc1ccccc1NC(=O)Nc1cccc([N+](=O)[O-])c1	121%	111%	8.58%	< 0%	2.93%	3.72%	73.7%	6.45%	< 0%	3.59%	< 0%	6.73%
Nc1nc2c(Cc3cccnc3)c[nH]c2c(=O)[nH]1	97.2%	113%	-4.71%	26.1%	24.3%	2.83%	19.8%	< 0%	< 0%	< 0%	< 0%	27.7%
CCC(C)NCC(O)Cn1c2ccc(Cl)cc2c2cc(Cl)ccc21 (centres undefined)	112%	1.87%	1.41%	33.3%	87.6%	68.7%	81.8%	6.9%	68.2%	< 0%	91%	-2.71%
CC(C)(C)c1ccc(Oc2ccc(N)cc2)cc1	130%	58.8%	-4.14%	< 0%	67%	-4.84%	55.8%	< 0%	< 0%	66.9%	89.3%	54.4%
CCNC(=O)Nc1cc2c(-c3ccnc(C)c3)ccc(CNC(=O)OC)c2cn1	92.8%	58.1%	5.56%	< 0%	27.4%	0.638%	33.7%	< 0%	< 0%	< 0%	5.9%	25.9%
C[Si]1(C)CCN(Cc2cc(-c3ccc(Cl)cc3)n(-c3ccc(Cl)cc3)n2)CC1	108%	71.6%	5.65%	28.8%	68.7%	57%	59.2%	3.88%	81%	3.92%	31.2%	33.3%
C[C@H]1CC[C@@]2(O)C(C)(C)[C@@H]3CC[C@@]2(C)[C@H]1C3	119%	112%	-2.52%	< 0%	< 0%	7.01%	18.1%	< 0%	< 0%	< 0%	< 0%	29.2%
Cc1c(CN(C)C(=O)/C=C/c2cnc3c(c2)C(C)(C)C(=O)N3)oc2ccccc12	105%	87.2%	9.28%	< 0%	9.55%	13.1%	78.8%	< 0%	< 0%	< 0%	15.2%	11.2%
Nc1ccc2oc(=O)ccc2c1I	72.9%	60%	-2.48%	< 0%	< 0%	29.8%	37.3%	< 0%	< 0%	3.24%	2.65%	6.97%
O=C1C=C(c2ccccc2)S(=O)(=O)c2ccccc21	91.6%	81.8%	-4.77%	53.4%	76%	-2.86%	54.4%	13.8%	83.4%	16%	85.4%	30.4%
O=C(O)c1ccc(-n2nc(-c3ccccc3O)nc2-c2ccccc2O)cc1	85.7%	106%	3.21%	8.04%	< 0%	-5.88%	-5.43%	< 0%	< 0%	< 0%	< 0%	18.6%
NC[C@H]1O[C@H](O[C@H]2[C@H](O)[C@@H](O[C@H]3O[C@H](CO)[C@@H](O)[C@H](N)[C@H]3O)[C@H](N)C[C@@H]2N)[C@H](N)C[C@@H]1O	111%	8.4%	-3.85%	< 0%	1.53%	-2.54%	18.7%	< 0%	< 0%	< 0%	6.32%	36.3%
CCCCCCCCC(CP(=O)(O)C(C)N)C(=O)O (centres undefined)	97.4%	137%	-1.01%	< 0%	< 0%	17.8%	95.7%	< 0%	< 0%	< 0%	10.2%	24.3%
O=C(Nc1cccc(C2=NCCN2)c1)c1ccc(-c2ccc(C(=O)Nc3cccc(C4=NCCN4)c3)cc2)cc1	90.2%	96.3%	14.5%	31.3%	62.4%	54%	41.2%	7.89%	38%	< 0%	59.1%	15.4%
CC(=O)NC[C@H]1CN(c2ccc(N3CCSCC3)c(F)c2)C(=O)O1	105%	91.5%	4.22%	< 0%	< 0%	37.1%	49.9%	< 0%	< 0%	< 0%	< 0%	50.2%
CCCCOC(=O)Nc1cc2nc(C3CCCCC3)[nH]c2cc1N(CC)CC	98.9%	101%	3.15%	< 0%	< 0%	18.6%	83.2%	< 0%	19.3%	< 0%	< 0%	62%
CC(C)/N=c1\cc2n(-c3ccc(Cl)cc3)c3ccccc3nc-2cc1Nc1ccc(Cl)cc1	96.5%	98.2%	18.3%	< 0%	< 0%	82.2%	88.9%	< 0%	< 0%	< 0%	16%	59.4%
CN(C)CCCNC(=O)c1ccc(-c2cc(O)c3ncccc3c2)cc1	115%	110%	-5.75%	70.8%	81.4%	68.6%	82.4%	71%	81.1%	5.12%	23.3%	24.5%
Clc1cccc(-c2nnc(-c3ccccc3)o2)c1	98.4%	113%	-5.12%	< 0%	< 0%	9.27%	15.9%	< 0%	< 0%	< 0%	30.2%	-89.2%

SMILES	% viability of CHO cells (CHO; 2 µM)	% viability of CHO cells (CHO; 20 µM)	% inhibition of HepG2 viability (HepG2-A16-CD81)	% inhibition of gametocyte viability ([1]; 1 µM)	% inhibition of gametocyte viability ([1]; 5 µM)	% inhibition of asexual blood stage proliferation ([2]; 2 µM)	% inhibition of asexual blood stage proliferation ([2]; 20 µM)	% inhibition of gametocyte viability ([3]; 1 µM)	% inhibition of gametocyte viability ([3]; 5 µM)	% inhibition of gametocyte viability ([4]; 1 µM)	% inhibition of gametocyte viability ([4]; 5 µM)	% inhibition of liver stage parasite viability [5]
Cn1c2ccccc2c(=O)c2c(O)cccc21	229%	55%	-9.48%	26.6%	21.6%	20.3%	11%	6.28%	< 0%	7.24%	< 0%	29.3%
O=C(O)c1cc(-c2ccc(Br)cc2)nc2ccc(Cl)cc12	96.8%	111%	3.15%	14.7%	5.76%	7.74%	-6.63%	< 0%	< 0%	< 0%	< 0%	-34.6%
Cc1c(OCC(F)(F)F)ccnc1CS(=O)c1nc2ccccc2[nH]1 (centres undefined)	87.1%	96.9%	1.82%	14.1%	15.8%	71.5%	95.5%	< 0%	< 0%	< 0%	< 0%	-23.2%
C[C@H](Cn1cnc2c(N)ncnc21)OCP(=O)(O)O	89.8%	99.9%	-1.34%	10.5%	17.7%	-36.5%	46.2%	5.56%	< 0%	9.2%	< 0%	9.32%
Cc1c(N)cccc1Cn1ccc(OCCc2cccs2)cc1=O	240%	54.9%	5.54%	< 0%	< 0%	6.4%	22.2%	0.516%	< 0%	< 0%	< 0%	17%
Oc1ccc2[nH]c(-c3ccccc3)nc2c1	107%	93%	12.1%	10.1%	13.2%	29.1%	62.2%	< 0%	< 0%	< 0%	< 0%	-35.4%
CN(Cc1ccc(C(C)(C)C)cc1)Cc1cccc2ccccc12	92.4%	110%	2.12%	7.34%	8.91%	-5.03%	71.1%	< 0%	< 0%	< 0%	< 0%	10.2%
O=C(CC1Sc2ncnn2C1=O)Nc1ccc(Br)cc1 (centres undefined)	100%	102%	-3.25%	20.1%	9.94%	24.1%	42.2%	8.79%	43.5%	< 0%	1.92%	20.8%
Nc1cc(N)c2nc(-c3ccccc3)c(Nc3ccc(F)cc3)nc2c1	97.5%	88.4%	12.8%	< 0%	< 0%	91%	92.4%	< 0%	19.7%	< 0%	< 0%	43.9%
CCc1nc2ccc(Cl)cn2c1C(=O)NCc1ccc(N2CCC(c3ccc(OC(F)(F)F)cc3)CC2)cc1	91.1%	113%	7.13%	22%	< 0%	31.7%	102%	< 0%	< 0%	4.46%	< 0%	72.1%
NC(=O)c1c(N)sc2c1CCCCC2	87%	32%	6.02%	< 0%	8.3%	4.8%	-4.48%	< 0%	< 0%	0.638%	1.6%	-7.51%
COc1cc(C(C(=O)NC2CCCCC2)N(C(=O)Cc2c[nH]c3ccccc23)c2ccc(C(C)C)cc2)cc(OC)c1OC (centres undefined)	90.8%	90.4%	1.92%	18.7%	22.7%	22.1%	71.8%	< 0%	7.49%	1.84%	18.1%	18.7%
Cc1ccc(NC(=O)c2ccc(CN3CCN(C)CC3)cc2)cc1Nc1nccc(-c2cccnc2)n1	87.6%	50.2%	6.65%	< 0%	< 0%	60.6%	98.3%	< 0%	< 0%	0.104%	< 0%	8.45%
CN(C(=O)C1(c2ccc(Cl)cc2)CCC1)c1ccccc1	105%	102%	-4.47%	17.1%	17.3%	10.7%	59%	< 0%	< 0%	< 0%	1.35%	3.18%
N=C(N)c1ccc(COc2ccc(Cl)cc2)cc1	103%	102%	2.38%	< 0%	11.4%	11.1%	89.9%	0.321%	4.27%	< 0%	< 0%	-17.2%
CS(=O)(=O)c1ccc(Oc2ccc(Cl)cc2)cc1	98.9%	121%	-1.85%	21.5%	13.8%	28.1%	69.1%	< 0%	< 0%	< 0%	< 0%	9.76%
CC[C@@]1(O)C(=O)OCc2c1cc1n(c2=O)Cc2cc3c([N+](=O)[O-])cccc3nc2-1	128%	99.3%	65.7%	< 0%	< 0%	10.9%	66.6%	5.04%	< 0%	< 0%	< 0%	62.8%
C(=C\c1nc2ccccc2[nH]1)/c1ccc2c(c1)OCO2	110%	50.4%	6.95%	57.1%	71.2%	15.3%	29.1%	< 0%	< 0%	5.91%	73.3%	-23.6%
